From PubChem BioAssay (Tox21) come the findings set out here.

Experiment [1] in a line: qHTS assay to identify small molecule antagonists of the sonic hedgehog signaling (Shh) pathway (AID 1259369). Also: nearly all actives have a fitted effect of over 45% in size. Also: potency is read from the fitted curve at half-maximal effect. The procedure, abridged: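 NIH/3T3-derived Gli1-Luc reporter cells plated 4 h, dosed with compound, then stimulated with conditioned medium for 24 h at 37 C. Firefly luciferase luminescence read after 30 min with detection reagent at room temperature.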
Background: In qHTS, concentration-response curves come from the screen itself.

The target in experiment [2] is Estrogen receptor beta (Homo sapiens) (UniProt Q92731). Nature of the experiment: qHTS assay to identify small molecule agonists of the estrogen receptor beta (ER-beta) signaling pathway (AID 1259377; active = well fitted activation curve with a large enough effect in the signal ratio in the repeat runs, not every such curve was filed as active; the % refers to the signal ratio). The procedure, abridged: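 A UAS-controlled beta-lactamase reporter in ER-beta-UAS-bla HEK293T cells reports receptor activation. Compounds act for 16 hr at 37C in 2% charcoal-stripped serum, and a FRET substrate is read by fluorescence after 2 hours.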
Sequence of Estrogen receptor beta (Homo sapiens) (Q92731 whole entry, looked up): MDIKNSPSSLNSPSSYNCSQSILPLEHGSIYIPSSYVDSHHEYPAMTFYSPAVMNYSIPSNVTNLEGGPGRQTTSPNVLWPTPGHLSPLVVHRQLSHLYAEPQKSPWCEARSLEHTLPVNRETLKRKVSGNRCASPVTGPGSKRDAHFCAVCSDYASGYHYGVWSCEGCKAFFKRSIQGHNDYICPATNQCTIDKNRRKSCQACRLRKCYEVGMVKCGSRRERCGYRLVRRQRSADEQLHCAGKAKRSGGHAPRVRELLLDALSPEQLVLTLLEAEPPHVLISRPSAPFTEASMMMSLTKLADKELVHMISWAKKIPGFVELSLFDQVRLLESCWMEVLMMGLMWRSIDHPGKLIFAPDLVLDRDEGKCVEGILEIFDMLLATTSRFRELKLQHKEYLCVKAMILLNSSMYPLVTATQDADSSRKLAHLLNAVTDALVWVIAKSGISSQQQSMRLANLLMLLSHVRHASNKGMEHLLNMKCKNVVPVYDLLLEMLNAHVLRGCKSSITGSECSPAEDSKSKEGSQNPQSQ

Experiment [3] can be described thus: qHTS assay to identify small molecule agonists of the androgen receptor (AR) signaling pathway in the presence of an antagonist - cell viability counter screen (AID 1259379; active = well fitted curve in the direction sought with a large enough effect in the repeat runs; an effect the other way counts as inactive or inconclusive;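 also: MDA-kb2 human breast cancer cells carrying an MMTV luciferase reporter; series mostly up to about 92 µM; nearly all actives have a fitted effect of over 25% in size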). The procedure, abridged:
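MDA-kb2 cells (MMTV-luciferase, AR/GR), 3,000/well, 5 h attachment, then 3.0 µM nilutamide (final) and compounds at 15 concentrations. Viability by CellTiter-Fluor fluorescence after 16 h at 37 °C, 0% CO2, in the reporter wells.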

Experiment [4] in a line: qHTS assay to identify small molecule antagonists of the estrogen receptor beta (ER-beta) signaling pathway - cell viability counter screen (AID 1259382; active = well fitted curve in the direction sought with a large enough effect in the repeat runs; an effect the other way counts as inactive or inconclusive; also: nearly all actives have a fitted effect of over 55% in size; also: potency is read from the fitted curve at half-maximal effect). A digest of the protocol: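 ER-beta-UAS-bla HEK293T cells in 2% charcoal-stripped FBS medium, treated with compound plus 1 nM 17-beta-estradiol for 16 h at 37C. Viability read by CellTiter-Glo luminescence after 30 min at room temperature in the same wells.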

Experiment [5] has as its target Estrogen receptor (Homo sapiens) (UniProt P03372). As to the kind of experiment: qHTS assay to identify small molecule agonists of the estrogen receptor alpha (ER-alpha) signaling pathway in the presence of an antagonist (AID 1259383). Also: top concentration of the series differs between compounds; nearly all actives have a fitted effect of over 15% in size. The procedure, abridged:
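VM7Luc4E2 cells express endogenous full-length ER-alpha with an ERE-luciferase reporter and were hormone-deprived for 5 days. Compounds at 15 concentrations were added with 10.0nM ICI-182,780 for 22hr at 37C. Luminescence was read with ONE-Glo.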

The nature of experiment [6]: qHTS assay to identify small molecule agonists of the estrogen receptor alpha (ER-alpha) signaling pathway in the presence of an antagonist - cell viability counter screen (AID 1259386; active = well fitted curve in the direction sought with a large enough effect in the repeat runs; an effect the other way counts as inactive or inconclusive;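 also: series mostly up to about 92 µM; cells exposed to compounds for 22 h at 37 °C before the viability read; nearly all actives have a fitted effect of over 30% in size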). The procedure, abridged: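 Cell viability in VM7Luc4E2 cells (endogenous full-length ER-alpha) measured by CellTiter-Fluor fluorescence in the same wells as the luciferase screen. Cells pre-cultured 5 days in charcoal-stripped serum, then treated 22 h with compounds at 15 concentrations plus 10.0nM ICI-182,780.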

Experiment [7] has as its target Progesterone receptor (Homo sapiens) (UniProt P06401). Nature of the experiment: qHTS assay to identify small molecule agonists of the progesterone receptor (PR) signaling pathway (AID 1346784). Also: nearly all actives have a fitted effect of over 30% in size. The procedure, abridged: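 Agonist mode, quantitative HTS format in a HEK 293T line expressing a UAS-controlled beta-lactamase reporter; 16 hr compound exposure at 37C in 2% charcoal-stripped FBS, then LiveBLAzer B/G FRET fluorescence.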

The target is the same in experiment [8]. As to the kind of experiment: qHTS assay to identify small molecule antagonists of the progesterone receptor (PR) signaling pathway (AID 1346795; active = well fitted inhibition curve with a large enough effect in the signal ratio in the repeat runs, not every such curve was filed as active; the % refers to the signal ratio). The procedure, abridged:
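HEK293T PR-UAS-bla reporter cells in charcoal-stripped serum (2%) received compound after a 6 hr settling period, followed by R5020 agonist at 1 nM final; 16 hr incubation preceded the FRET substrate step and fluorescence measurement.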

Experiment [9] is described as follows: qHTS assay to identify small molecule antagonists of the progesterone receptor (PR) signaling pathway - cell viability counter screen (AID 1346798; active = well fitted curve in the direction sought with a large enough effect in the repeat runs; an effect the other way counts as inactive or inconclusive; also: series mostly up to about 92 µM; nearly all actives have a fitted effect of over 50% in size). A digest of the protocol: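 Same-well multiplex: after 16 hr at 37C with compound and R5020 stimulation, HEK293T cells carrying a UAS-bla reporter received LiveBLAzer substrate (2 hr RT), then CellTiter-Glo (30 min RT) for luminescent viability.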

Experiment [10] is described as follows: qHTS assay to identify small molecule agonists of the progesterone receptor (PR) signaling pathway - cell viability counter screen (AID 1346799). Also: nearly all actives have a fitted effect of over 45% in size. Also: potency is read from the fitted curve at half-maximal effect. The procedure, abridged: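 Counter screen for cytotoxicity: compound-treated PR-UAS-bla HEK293T cells (16 hr, 37C, 5% CO2) were assayed with CellTiter-Glo, luminescence measured after 30 min at room temperature.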

Experiment [11] in a line: qHTS assay to identify small molecule antagonists of the TGF-beta/Smad signaling pathway - cell viability counter screen (AID 1346824; active = well fitted curve in the direction sought with a large enough effect in the repeat runs; an effect the other way counts as inactive or inconclusive; also: nearly all actives have a fitted effect of over 50% in size). The procedure, abridged:
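Cytotoxicity counter-screen run in the same wells as the beta-lactamase Smad reporter read: CellTiter-Glo luminescence after 30 min at room temperature. HEK 293T SBE-bla cells had 5 hr compound exposure at 37 C with TGF-beta1 (0.25 ng/mL stock).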

A short description of experiment [12]: qHTS assay to identify small molecule agonists of the TGF-beta/Smad signaling pathway - cell viability counter screen (AID 1346829; active = well fitted curve in the direction sought with a large enough effect in the repeat runs; an effect the other way counts as inactive or inconclusive; also: top concentration of the series differs between compounds; nearly all actives have a fitted effect of over 45% in size). The procedure, abridged: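 Same-well cytotoxicity: CellTiter-Glo added after the 2 hr room-temperature beta-lactamase substrate step, luminescence measured 30 min later; cells had 5 hr of compound at 37 C.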
The nature of experiment [13]: qHTS assay to identify small molecule agonists of the TGF-beta/Smad signaling pathway (AID 1346859; active = well fitted activation curve with a large enough effect in the signal ratio in the repeat runs, not every such curve was filed as active; the % refers to the signal ratio; also: series mostly up to about 77 µM). A digest of the protocol: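 Smad-responsive beta-lactamase reporter cells (HEK 293T) received compounds from DMSO stocks after overnight attachment, were incubated 5 hr, then treated 2 hr with FRET substrate before dual-emission fluorescence measurement (405 nm excitation).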

Experiment [14] has as its target Thyrotropin-releasing hormone receptor (Homo sapiens) (UniProt P34981). As to the kind of experiment: qHTS assay to identify small molecule agonists of the thyrotropin-releasing hormone receptor (TRHR) signaling pathway (AID 1346891). Also: series mostly up to about 58 µM. The procedure, abridged: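 Agonist-mode calcium mobilisation screen: TRHR-transfected HEK293 cells cultured overnight (18 h), dye-loaded for 2 h at 37 °C, exposed to compounds, and monitored by fluorescence for 3 min.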

A short description of experiment [15]: qHTS assay to identify small molecule agonists or antagonists of the thyroid stimulating hormone receptor (TSHR) signaling pathway - wild type cell line counter screen (AID 1259384). The procedure, abridged:
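Counter screen in untransfected Hek293: compounds (15-point titration, triplicate) plus phosphodiesterase inhibitor Ro20-1724 added after 18 h plating; 30 min RT. Intracellular cAMP via competitive d2/cryptate immunoassay, 1 h incubation.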

Experiment [16] concerns the target Thyrotropin receptor (Homo sapiens) (UniProt P16473). As to the kind of experiment: qHTS assay to identify small molecule antagonists of the thyroid stimulating hormone receptor (TSHR) signaling pathway (AID 1259385). Also: nearly all actives have a fitted effect of over 20% in size. Also: potency is read from the fitted curve at half-maximal effect. A digest of the protocol:
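Antagonist mode: compound-treated TSHR-expressing HEK293 cells were stimulated with 1.5 ng/mL TSH (final) in presence of Ro20-1724 for 30 min at RT. HTRF cAMP detection after 1 h; each compound tested at 15 concentrations, triplicate.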

For experiment [17], the target named is Estrogen receptor beta (Homo sapiens) (UniProt Q92731). As to the kind of experiment: qHTS assay to identify small molecule antagonists of the estrogen receptor beta (ER-beta) signaling pathway (AID 1259378; active = well fitted inhibition curve with a large enough effect in the signal ratio in the repeat runs, not every such curve was filed as active; the % refers to the signal ratio). The procedure, abridged:
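Antagonist mode: compounds added to beta-lactamase reporter HEK293T ER-beta-UAS cells stimulated with E2 (1nM final), 16 hr at 37C. LiveBLAzer B/G FRET substrate, 2 hours room temperature, fluorescence read-out.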

Experiment [18] in a line: qHTS assay to identify small molecule agonists of the estrogen receptor beta (ER-beta) signaling pathway - cell viability counter screen (AID 1259380; active = well fitted curve in the direction sought with a large enough effect in the repeat runs; an effect the other way counts as inactive or inconclusive; also: nearly all actives have a fitted effect of over 30% in size; also: potency is read from the fitted curve at half-maximal effect). The procedure, abridged: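 ER-beta-UAS-bla HEK293T cells in medium with 2% charcoal-stripped FBS, pre-incubated 6 hr, then treated 16 hr at 37C. Cytotoxicity read in the same wells by CellTiter-Glo luminescence after 30 min at room temperature.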

The target of experiment [19] is Androgen receptor (Homo sapiens) (UniProt P10275). As to the kind of experiment: qHTS assay to identify small molecule agonists of the androgen receptor (AR) signaling pathway in the presence of an antagonist (AID 1259381). Also: nearly all actives have a fitted effect of over 15% in size. The procedure, abridged:
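MDA-kb2 cells carrying MMTV-luciferase (AR/GR responsive), 3,000 cells/well, co-treated with 3.0 uM nilutamide final. Compounds at 15 concentrations, 16 hr at 37C without CO2. Luciferase luminescence read after 30 min with ONE-Glo.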

Experiment [20] has as its target Thyrotropin-releasing hormone receptor (Homo sapiens) (UniProt P34981). Nature of the experiment: qHTS assay to identify small molecule antagonists of the thyrotropin-releasing hormone receptor (TRHR) signaling pathway (AID 1346877; active = well fitted inhibition curve with a large enough effect in the repeat runs, not every such curve was filed as active; also: series mostly up to about 51 µM). A digest of the protocol: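 TRHR-expressing HEK293 cells loaded with calcium dye for 2 h at 37 C; compounds pre-incubated 5 min at room temperature before TRH challenge at 1 nM final. Intracellular calcium fluorescence read kinetically for 3 min; 15 concentrations in triplicate.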

Unmarked numbers belong to inactive results. Inconclusive results are not listed. The source made the active and inactive calls. Unless noted, calls follow the shape of the full dose curve.

Sequence of Estrogen receptor (Homo sapiens) (P03372 whole entry, looked up): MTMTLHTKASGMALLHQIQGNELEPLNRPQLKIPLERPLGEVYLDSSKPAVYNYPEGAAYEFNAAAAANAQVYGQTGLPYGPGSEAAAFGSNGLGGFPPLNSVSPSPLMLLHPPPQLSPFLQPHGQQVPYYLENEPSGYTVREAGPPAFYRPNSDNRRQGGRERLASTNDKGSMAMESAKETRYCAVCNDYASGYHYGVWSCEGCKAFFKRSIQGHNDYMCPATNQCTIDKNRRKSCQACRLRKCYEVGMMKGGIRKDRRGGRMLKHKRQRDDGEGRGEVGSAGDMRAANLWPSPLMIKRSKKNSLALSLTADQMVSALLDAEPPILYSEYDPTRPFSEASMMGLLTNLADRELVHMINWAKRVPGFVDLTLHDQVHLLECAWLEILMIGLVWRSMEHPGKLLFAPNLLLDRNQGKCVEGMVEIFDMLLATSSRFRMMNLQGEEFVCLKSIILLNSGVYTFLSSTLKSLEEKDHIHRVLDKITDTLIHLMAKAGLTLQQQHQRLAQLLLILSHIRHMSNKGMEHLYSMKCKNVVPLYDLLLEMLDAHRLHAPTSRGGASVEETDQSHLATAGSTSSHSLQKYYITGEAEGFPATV
Sequence of Thyrotropin-releasing hormone receptor (Homo sapiens) (P34981 whole entry, looked up): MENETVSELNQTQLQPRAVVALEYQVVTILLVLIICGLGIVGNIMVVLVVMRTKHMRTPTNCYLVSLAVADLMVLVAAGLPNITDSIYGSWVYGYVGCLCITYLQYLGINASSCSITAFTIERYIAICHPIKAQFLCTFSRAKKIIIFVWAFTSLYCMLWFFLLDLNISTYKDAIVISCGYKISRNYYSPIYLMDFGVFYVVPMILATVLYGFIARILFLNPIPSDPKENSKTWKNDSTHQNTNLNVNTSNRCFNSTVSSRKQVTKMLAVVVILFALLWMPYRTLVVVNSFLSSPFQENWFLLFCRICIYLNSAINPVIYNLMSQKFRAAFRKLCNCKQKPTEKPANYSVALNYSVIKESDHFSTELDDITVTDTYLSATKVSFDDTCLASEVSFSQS
Sequence of Progesterone receptor (Homo sapiens) (P06401 whole entry, looked up): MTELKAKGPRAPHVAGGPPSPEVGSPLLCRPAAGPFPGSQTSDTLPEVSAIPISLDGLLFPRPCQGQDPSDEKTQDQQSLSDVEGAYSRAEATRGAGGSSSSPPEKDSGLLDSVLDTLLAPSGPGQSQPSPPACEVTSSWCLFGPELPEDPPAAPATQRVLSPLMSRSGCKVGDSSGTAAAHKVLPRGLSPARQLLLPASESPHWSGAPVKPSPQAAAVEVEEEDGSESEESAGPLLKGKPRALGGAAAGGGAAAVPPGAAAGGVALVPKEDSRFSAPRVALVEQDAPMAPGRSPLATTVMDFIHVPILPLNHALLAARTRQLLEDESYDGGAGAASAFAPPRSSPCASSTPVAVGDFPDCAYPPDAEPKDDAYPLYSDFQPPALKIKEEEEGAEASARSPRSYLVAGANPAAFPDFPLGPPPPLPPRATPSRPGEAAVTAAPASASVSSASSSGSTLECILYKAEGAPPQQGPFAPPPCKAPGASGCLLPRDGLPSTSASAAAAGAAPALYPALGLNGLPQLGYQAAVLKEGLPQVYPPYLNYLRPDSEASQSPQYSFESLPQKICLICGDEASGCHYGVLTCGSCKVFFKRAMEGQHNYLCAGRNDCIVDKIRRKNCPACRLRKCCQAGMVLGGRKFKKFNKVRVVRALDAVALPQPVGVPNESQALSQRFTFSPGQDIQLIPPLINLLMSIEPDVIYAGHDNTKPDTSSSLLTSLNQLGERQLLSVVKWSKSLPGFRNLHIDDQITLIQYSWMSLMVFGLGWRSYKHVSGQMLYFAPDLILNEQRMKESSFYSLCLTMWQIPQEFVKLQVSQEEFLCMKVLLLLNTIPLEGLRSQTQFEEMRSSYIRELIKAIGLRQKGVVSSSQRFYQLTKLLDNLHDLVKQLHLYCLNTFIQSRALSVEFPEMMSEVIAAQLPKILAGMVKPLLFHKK
Sequence of Thyrotropin receptor (Homo sapiens) (P16473 whole entry, looked up): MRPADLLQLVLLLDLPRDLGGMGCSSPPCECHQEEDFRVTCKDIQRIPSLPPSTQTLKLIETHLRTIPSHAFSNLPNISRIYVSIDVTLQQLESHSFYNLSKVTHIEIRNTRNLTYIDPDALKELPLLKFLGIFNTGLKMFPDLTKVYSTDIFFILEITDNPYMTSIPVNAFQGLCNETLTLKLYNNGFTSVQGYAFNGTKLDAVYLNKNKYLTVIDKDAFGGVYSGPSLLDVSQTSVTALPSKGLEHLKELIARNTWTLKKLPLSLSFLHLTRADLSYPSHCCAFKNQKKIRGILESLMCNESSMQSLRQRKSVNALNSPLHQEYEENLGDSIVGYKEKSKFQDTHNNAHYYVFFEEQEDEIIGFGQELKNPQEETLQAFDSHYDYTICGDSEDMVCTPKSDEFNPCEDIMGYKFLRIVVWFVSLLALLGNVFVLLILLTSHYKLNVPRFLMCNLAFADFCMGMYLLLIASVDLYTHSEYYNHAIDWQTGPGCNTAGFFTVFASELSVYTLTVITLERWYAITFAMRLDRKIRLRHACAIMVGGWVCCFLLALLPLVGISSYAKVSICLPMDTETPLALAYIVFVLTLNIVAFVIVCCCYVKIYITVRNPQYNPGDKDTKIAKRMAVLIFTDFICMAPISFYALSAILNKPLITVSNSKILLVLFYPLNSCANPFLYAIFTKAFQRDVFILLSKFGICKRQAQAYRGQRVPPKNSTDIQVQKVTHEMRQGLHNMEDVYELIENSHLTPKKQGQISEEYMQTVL
Sequence of Androgen receptor (Homo sapiens) (P10275 whole entry, looked up): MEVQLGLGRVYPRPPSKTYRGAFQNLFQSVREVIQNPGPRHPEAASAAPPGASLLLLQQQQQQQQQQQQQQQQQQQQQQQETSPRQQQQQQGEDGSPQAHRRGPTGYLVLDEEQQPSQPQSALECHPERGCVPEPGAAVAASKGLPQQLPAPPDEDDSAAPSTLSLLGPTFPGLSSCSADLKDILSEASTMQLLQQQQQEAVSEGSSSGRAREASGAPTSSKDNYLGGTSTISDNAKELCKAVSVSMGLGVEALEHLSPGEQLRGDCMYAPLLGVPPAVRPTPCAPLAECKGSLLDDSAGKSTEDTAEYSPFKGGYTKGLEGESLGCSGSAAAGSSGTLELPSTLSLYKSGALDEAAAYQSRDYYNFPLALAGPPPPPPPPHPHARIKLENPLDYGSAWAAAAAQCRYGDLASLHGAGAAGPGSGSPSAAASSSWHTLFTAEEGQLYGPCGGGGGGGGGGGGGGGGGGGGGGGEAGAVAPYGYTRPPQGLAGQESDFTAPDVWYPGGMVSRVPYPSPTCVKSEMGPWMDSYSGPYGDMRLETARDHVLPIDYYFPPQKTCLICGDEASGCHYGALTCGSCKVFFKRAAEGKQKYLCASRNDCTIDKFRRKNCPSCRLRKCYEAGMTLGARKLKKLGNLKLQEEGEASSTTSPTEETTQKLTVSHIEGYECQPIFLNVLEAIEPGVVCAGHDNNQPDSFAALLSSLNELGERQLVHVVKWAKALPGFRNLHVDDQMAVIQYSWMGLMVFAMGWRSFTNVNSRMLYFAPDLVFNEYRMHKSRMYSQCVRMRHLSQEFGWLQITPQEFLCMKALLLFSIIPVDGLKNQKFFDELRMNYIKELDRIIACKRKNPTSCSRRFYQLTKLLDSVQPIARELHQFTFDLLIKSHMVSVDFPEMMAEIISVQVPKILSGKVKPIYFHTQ

Turning to `CC[C@@H]1C[C@H](N(Cc2cc(C(F)(F)F)cc(C(F)(F)F)c2)C(C)=O)c2cc(C(F)(F)F)ccc2N1C(=O)OC(C)C`, the Potency in experiment [1] was 9.69 µM (active). Besides, the Potency result in [2], in experiment [3], in experiment [4], in experiment [5], in experiment [6] and in experiment [8] was “inactive” throughout. The Potency result in experiment [9], in [10], in [11], in experiment [12] and in [14] was “inactive” each time. The call in [7] and in experiment [13] was inactive.
As for `CC(C)(C)c1ccc(S)cc1`, the Potency entry in experiment [1], in [2], in experiment [3], in [4], in [5] and in experiment [15] was “inactive” throughout. The Potency entry in [16], in [6], in experiment [8], in experiment [9], in experiment [10] and in experiment [11] was “inactive” throughout. Besides, the Potency entry in experiment [12] and in experiment [14] was “inactive” throughout. Also, the result in experiment [7] and in experiment [13] was inactive.
Take `C1CCC2OC2C1` (stereo not drawn): the Potency entry in [1], in experiment [17], in experiment [3], in experiment [18], in [19] and in experiment [4] was “inactive” each time. For the same compound, the Potency entry in experiment [5], in experiment [15], in experiment [6], in [8], in experiment [9] and in experiment [10] was “inactive” throughout. The Potency entry in [12] and in experiment [14] was “inactive” in each case. The call in experiment [7], in [13] and in experiment [20] was inactive.
As to `CN1CCC(=C2c3ccccc3CCc3sccc32)CC1`, the Potency in [1] was 2.98 µM (active); in [18], 26.6 µM (active); in experiment [4], 21.1 µM (active); in experiment [10], 15 µM (active). In addition, the Potency result in experiment [2], in experiment [5], in [15], in [16], in experiment [6] and in [11] was “inactive” throughout. Further, the Potency entry in [12] was “inactive”. For the same compound, the result in experiment [7] and in [13] was inactive.
With `Cn1c(N)nc2nc[nH]c2c1=O`, the Potency result in experiment [1], in [2], in [17], in experiment [18], in experiment [6] and in experiment [10] was “inactive” each time. Moreover, the Potency entry in experiment [11], in [12] and in experiment [14] was “inactive” throughout. For the same compound, the Potency in experiment [16] is 48 µM (active). The outcome in experiment [7], in [13] and in [20] was inactive.
Take `O=C(O)c1cn(C2CC2)c2cc(Cl)c(F)cc2c1=O`: the Potency entry in experiment [1], in [2], in experiment [19], in experiment [4], in [5] and in experiment [15] was “inactive” each time. For the same compound, the Potency result in experiment [16], in experiment [6], in experiment [8], in experiment [9], in experiment [10] and in [11] was “inactive” each time. Besides, the Potency result in experiment [12] and in experiment [14] was “inactive” in each case. Besides, in experiment [20], the call was inactive.
For `O=C(O)/C=C/c1cnc[nH]1`, the Potency entry in [1], in experiment [2], in experiment [17], in experiment [4], in experiment [15] and in experiment [16] was “inactive” in each case. The Potency entry in experiment [6], in experiment [8], in [9], in [10], in [12] and in experiment [14] was “inactive” throughout. For the same compound, the call in experiment [7], in experiment [13] and in experiment [20] was inactive.
